Measurements as given in PubChem BioAssay (NCI).
The panel holds about 83,000 compounds, 20% with a hit somewhere; the sample as a whole holds those more often.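 Activity criterion: percent growth below 10, measured after cells in 96-well plates were exposed to a single compound concentration for 48 hours.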 Unmarked numbers belong to inactive results. Active and inactive are the calls of the source.

What was measured:
Experiment in all cases: NCI-60 one-dose screen, 48 h (100 = growth as untreated, 0 = no growth, -100 = all killed)
Conditions in all cases: 10 µM unless noted
T-47D breast = system: T-47D breast
BT-549 breast = system: BT-549 breast
MDA-MB-435 melanoma = system: MDA-MB-435 melanoma
SW-620 colon = system: SW-620 colon
MCF7 breast = system: MCF7 breast
HCT-116 colon = system: HCT-116 colon
HCC-2998 colon = system: HCC-2998 colon
KM12 colon = system: KM12 colon

Row | SMILES | growth (T-47D breast) | growth (BT-549 breast) | growth (MDA-MB-435 melanoma) | growth (SW-620 colon) | growth (MCF7 breast) | growth (HCT-116 colon) | growth (HCC-2998 colon) | growth (KM12 colon)
1 | CCOC(=O)c1ccc2c(c1)nc(-c1ccccc1)n2C1CCCCC1 | 66.8% | 93% | 102% | 111% | 93.3% | 63.7% | 91.6% | 95.1%
2 | C#CCOc1cccc(Nc2ncnc3ccc(NC(=O)C=C)cc23)c1 | 39% | 19.5% | 43.8% | 55.9% | 47.6% | 32.8% | 84.6% | 60.4%
3 | O=S(=O)(NCCCNc1nccc(-c2c(-c3ccc(F)c(O)c3)nc3occn23)n1)c1ccc(Cl)cc1 | 69.1% | 79.4% | 27.6% | 97.8% | 55.9% | 32.8% | 85.7% | 70.2%
4 | O=C(/C=C/c1cn(-c2ccccc2)nc1-c1ccc(Cl)cc1)c1ccc(F)cc1 | 38.9% | 96% | 326% | 75.4% | 41.8% | 41.1% | 186% | 63.8%
5 | N#Cc1nc(-c2ccc(F)cc2)oc1S(=O)(=O)N1CCOCC1 | -6.45% (active) | 98.5% | 79.8% | -77.9% (active) | 30.4% | -18.4% (active) | 106% | 102%
6 | CCn1cc(C(=O)O)c(=O)c2cc(F)c(N3CCN(CC(=O)Nc4ccc(S(=O)(=O)Nc5nccc(C)n5)cc4)C(C)C3)c(F)c21 (centres undefined) | 98.9% | 132% | 103% | 96.6% | 96.7% | 104% | 115% | 100%
7 | O=C(NCCCl)Nc1ncccc1OCc1ccccc1 | 97.9% | 105% | 97.1% | 99% | 96.3% | 101% | 102% | 108%
8 | CN1C(=O)/C(=C\c2c(Cl)cccc2Cl)c2ccccc21 | 90.3% | 98.7% | 7.16% (active) | 66.3% | 68.7% | 91.9% | 80.4% | 62.3%
9 | COC1=CC(c2ccc[nH]2)=N/C1=C\c1[nH]c(C)c(C)c1CCC(=O)OCc1ccccc1 | 2.57% (active) | -28.7% (active) | -39% (active) | -14.8% (active) | 3.15% (active) | -76% (active) | 6.09% (active) | -20.9% (active)
10 | CC/C(=C(/c1ccc(Cl)cc1)c1ccc(OCCN2CCCCC2)cc1)c1ccc(OC)cc1 | 32.3% | 78.2% | 65.6% | 39.1% | 15.3% | 46.9% | 71% | 39.1%
11 | C#CCOc1ccc2ncnc(Nc3ccc(NC(=O)C=C)cc3)c2c1 | 4.07% (active) | -28.7% (active) | -18.9% (active) | -45.8% (active) | -10.4% (active) | -79.9% (active) | 82.2% | 8.91% (active)
12 | CCOC(=O)c1c(C(=O)c2cn(C)c3ccc(Br)cc23)c(-c2cn(C)c3ccc(Br)cc23)n(NC(=O)OC(C)(C)C)c1C | 58.8% [100 µM] | 39.2% [100 µM] | 96.5% [100 µM] | 91.8% [100 µM] | 78.3% [100 µM] | 54% [100 µM] | 111% [100 µM] | 89.4% [100 µM]
13 | N=C(N)c1ccc(-c2ccc(-c3ccc(Cl)c(Cl)c3)s2)nc1 | 56.2% | 87.5% | 10.8% | -56.6% (active) | -64.6% (active) | -50.8% (active) | -61.9% (active) | -74.6% (active)
14 | C=C1C(=O)O[C@H]2[C@H]1CC/C(COC(=O)NCc1ccc(Cn3c(=O)sn(CCCCC)c3=O)cc1)=C\CC[C@@]1(C)O[C@@H]21 | 0.543% (active) | 42.5% | 25.7% | -61.1% (active) | 6.29% (active) | -12.3% (active) | 94.6% | 95.9%
15 | CCOC(=O)NC(C)C | 100% | 116% | 111% | 111% | 106% | 98.4% | 103% | 112%
16 | Cc1ccc(Nn2c(SCC(=O)Nc3nc(-c4ccccc4)cs3)nc(C)c2C)cc1 | -2.45% (active) | 63.5% | 76.7% | 98.8% | 28.5% | 40.2% | 92% | 82.9%
17 | COc1ccc(C2=Nc3c(N)nc(N)nc3NC(c3cccc(Nc4ccnc5cc(C(F)(F)F)ccc45)c3)C2)cc1 (centres undefined) | 93% | 107% | 10.1% | 50.4% | 37.7% | 37.9% | 72.2% | 40.4%
18 | CC(=O)c1c(C)nc(SCC(=O)Nc2cccc(O)c2)n1-c1ccc(Cl)cc1 | 95.9% | 93.1% | 84.7% | 87.3% | 91.1% | 94.8% | 99.3% | 93.7%
19 | C=CCc1c(O)c(C(=O)/C=C/c2ccccc2)c(OC)c2ccoc12 | 41.3% | 34.3% | 26.4% | 39.9% | 16.1% | 22.9% | 50.4% | 45.2%
20 | COC(=O)CC[C@@H]1O[C@@H](c2cccc(C(F)(F)F)c2)[C@@H](O)[C@H]1O | 98.8% | 98.9% | 102% | 100% | 96.7% | 98.2% | 114% | 94.1%
21 | CCCCNCCCCCNc1cc(OC)cc2cccnc12 | 79.4% | 91% | 102% | 100% | 84.6% | 85.9% | 95.4% | 114%
22 | C=C1C(=O)O[C@H]2[C@H]1CC/C(COC(=O)/C=C\C(=O)NCc1ccc(Cn3c(=O)sn(CCI)c3=O)cc1)=C\CC[C@@]1(C)O[C@@H]21 | 57.6% | 71.9% | 44.9% | 8.21% (active) | 24.8% | 19% | 83.9% | 97.4%
23 | COc1cc2c(c(OC)c1OC)CCC(c1cccc(NC(=O)c3ccc(Br)cc3)c1)O2 (centres undefined) | 40.4% | 87.5% | 69.1% | 91.5% | 73.2% | 71.9% | 102% | 91.1%
24 | CCCCCC(/C=N\NC(=S)N/N=C/C(=C/c1ccccc1)CCCCC)=C\c1ccccc1 | 83.9% | 83.4% | 81.6% | 81.2% | 75.9% | 53.3% | 64.6% | 66.7%
25 | Oc1c(I)cc(I)cc1CNCCN(Cc1ccccn1)Cc1ccccn1 | -36% (active) | -33.6% (active) | -66.6% (active) | -42.5% (active) | -6.6% (active) | -45.1% (active) | -86.8% (active) | -38.9% (active)
26 | COC(=O)c1c(C)c2n(c1C)C(=O)C(c1ccccc1)=C2 | 37.1% | 51.2% | 78.1% | 93% | 39% | 74.2% | 75.1% | 78.2%
27 | O=C1/C(=C/c2cn(-c3ccccc3)nc2-c2ccccc2)SC(=S)N1C1CCCCC1 | 97% | 114% | 98.8% | 96% | 86.2% | 90.1% | 108% | 102%
28 | COc1ccc2c(c1OC)CO[C@@H]2[C@H]1c2c(cc3c(c2OC)OCO3)CCN1S(=O)(=O)c1cn(C)cn1 | 33.4% | 38.2% | -27.3% (active) | 25.4% | 16.9% | 14.4% | 11.7% | 11.3%
